Screens from PubChem.
RGS4 inhibitor: human RGS4 inhibition. 0.039% of 390,000 active. AID 504845. Potency, µM (series often up to 114 µM), for inactives: at the top dose activity change, negative = inhibition, hits mostly inhibitors. Transcreener GDP fluorescence polarization, RGS4-accelerated GTP hydrolysis. P49798; also: % is scaled to controls: 0 for no effect and ±100 for the full control effect; nearly all actives have a fitted effect of over 75% in size
Target sequence (P49798 whole entry, looked up): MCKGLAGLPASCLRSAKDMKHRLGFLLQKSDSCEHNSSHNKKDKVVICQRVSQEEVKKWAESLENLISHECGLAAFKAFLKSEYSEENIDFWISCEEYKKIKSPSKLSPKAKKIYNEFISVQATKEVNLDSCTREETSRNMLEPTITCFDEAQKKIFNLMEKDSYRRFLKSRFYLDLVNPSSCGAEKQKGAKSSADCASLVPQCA
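MLSMR compounds (23 nl, pin-transferred) preincubated 10 min at room temperature with a 500nM (2x) first reagent, then RGS4 at 900nM (2x) plus Transcreener GDP mix added; fluorescence polarization (620/688 nm) read before and after 90 min at 30 °C.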
KB-V1 cytotox: kills drug-selected multidrug resistant KB-V1 cells; Potency, µM (series often up to 46.1 µM), usual class: cytotoxic; AID 1347076; 3.4% of 400,000 active; KB-V1 MDR cells viability, CellTiter-Glo, 72 h; also: % is scaled to controls: 0 for no effect and ±100 for the full control effect; nearly all actives have a fitted effect of over 60% in size
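In this primary screen, KB-V1 cells overexpressing P-gp are incubated with library compounds (lowest to highest concentration) for 72 h at 37 degrees C before a luminescent ATP viability read.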
PTAP TSG101 blk: blocks PTAP/TSG101 interaction to inhibit HIV-1 budding | Q99816 | Fluorescence polarization, FITC-PTAP peptide / Tsg101 binding | Potency, µM (titrated, usually from 115 µM), inactives show top-dose activity change, negative = inhibition, most hits filed as inhibitors | 340,000 tested, under 10 active | AID 493005; active = well fitted inhibition curve with a large enough effect in the main read-out, with a control signal flat, not every such curve was filed as active; inconclusive = small, poorly fitted or top-dose-only effect, or effect the other way, or a change in a side signal; inactive = no such curve, though single readings can be large or run the other way; also: % of control where 0% means no effect
Target sequence (Q99816 whole entry, looked up): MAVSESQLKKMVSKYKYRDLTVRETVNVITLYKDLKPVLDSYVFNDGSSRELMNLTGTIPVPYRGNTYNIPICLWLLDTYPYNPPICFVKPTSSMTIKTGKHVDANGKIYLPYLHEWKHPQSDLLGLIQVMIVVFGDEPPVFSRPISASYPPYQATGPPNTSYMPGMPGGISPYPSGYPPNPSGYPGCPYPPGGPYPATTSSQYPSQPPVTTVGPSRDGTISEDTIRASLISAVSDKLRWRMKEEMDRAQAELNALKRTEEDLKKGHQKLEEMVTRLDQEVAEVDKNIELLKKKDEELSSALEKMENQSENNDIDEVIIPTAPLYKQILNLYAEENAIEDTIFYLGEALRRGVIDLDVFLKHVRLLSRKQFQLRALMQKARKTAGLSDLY
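Compounds were pin-transferred onto Tsg101 binding domain (10 uM final) in HEPES pH 7.5 buffer, then FITC-PTAP peptide was added at 50 nM final. After 20 min at RT, polarization reported peptide displacement across a qHTS concentration series.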
MCF10A rerep: inducers of DNA re-replication in MCF 10A breast cells. MCF 10A DNA re-replication, Hoechst nuclear intensity, 48 h. Potency, µM (doses to about 46.1 µM), for the others: top-dose activity, positive = re-replication, actives largely listed as activators. 2.9% of 350,000 active. AID 624296; also: % of control where 0% means no effect; nearly all actives have a fitted effect of over 50% in size
SW480 rerep: induces DNA re-replication in SW480 colon adenocarcinoma cells; SW480 DNA re-replication, Hoechst DNA content imaging, 48 h; Potency, µM (series often up to 46.1 µM), for inactives: at the highest dose re-replication activation, most hits filed as activators; 1.8% of 340,000 active; also: % of control where 0% means no effect; nearly all actives have a fitted effect of over 55% in size
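250 cells/well; 23 nL cpd via pin tool; 48 hr, 37 C, 5% CO2; Hoechst 40 min; imager read of total nuclear intensity, ex 405/em 500-530 nm.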
KB-3-1 tox: kills parental KB-3-1 adenocarcinoma cells. KB-3-1 viability, CellTiter-Glo ATP luminescence, 72 h. Potency, µM (titrated, usually from 46.1 µM), actives largely listed as cytotoxic. 1.4% of 400,000 active. AID 1347075; also: % is scaled to controls: 0 for no effect and ±100 for the full control effect; nearly all actives have a fitted effect of over 60% in size
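Parental KB-3-1 viability, qHTS format: 72 h compound exposure, 37 °C; CellTiter-Glo; media-only wells and DMSO plates as controls; concentration-effect fits on corrected data.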
* marks the source's active call; other numbers are inactive results; i = inactive; ? = inconclusive; / = not tested or not shown; ! = not active in a repeat; [ ] = dose if it differs, or a comment. Hits are enriched below; roughly 6.6% of the tested compounds scored in any of these assays. Unless noted, calls follow the shape of the dose curve; as a rule, active = well fitted curve in the direction sought with a large enough effect; inconclusive = small, poorly fitted or top-dose-only effect, or another doubt; inactive = no such curve, though single readings can be large; an effect the other way counts as inactive or inconclusive. Potency is read from the fitted curve at half-maximal effect.

SMILES | RGS4 inhibitor | KB-V1 cytotox | PTAP TSG101 blk | MCF10A rerep | SW480 rerep | KB-3-1 tox
CCCN1CNc2c(c(=O)[nH]c(=S)n2CCc2cc(OC)ccc2OC)C1 | 3% | / | / | / | / | /
CCOc1ccc(OCC)c(NC(=O)C2CCCN(S(=O)(=O)c3cc(Br)cc4c3N(C(=O)CC)CC4)C2)c1 (configuration not stated) | -26% | i | / | / | / | i
Cc1ccccc1NC(=O)CSCc1nc(N)nc(Nc2ccccc2C)n1 | 6% | i | 0% | -5% | 6% | i
O=C1C=CC(=O)c2c(O)c(N3CCN(CCO)CC3)c(Cl)c(O)c21 | ? | ? | -5% | 0% | 0.65µM* | 5.2µM*
Cc1ccc(O)c(C(=O)/C=C/c2ccc3c(c2)OCCCO3)c1 | -31% | i | 0% | 13µM* | ? | i
CCCC12CN3CC(CCC)(CN(C1)C3c1c(C)[nH]c(=O)[nH]c1=O)C2=O (configuration not stated) | -4% | i | / | / | / | i
Cc1ccc(/C=C/C(=O)NC(=S)Nc2ccccc2C(=O)NC2CCCCC2)cc1 | -5% | i | 2% | ? | 2% | i
COc1cc(NC(=O)Cc2nn(C)c(=O)c3ccccc23)cc(OC)c1OC | 13% | 15µM* | -4% | 6% | -8% | i
COc1ccc(-c2noc(CSc3nnc(-c4ccc(Cl)cc4)n3C)n2)cc1OC | -22% | i | / | / | / | i
C=CCOc1c(CNc2ccc(S(N)(=O)=O)cc2)cccc1OC | -3%[11.4 µM] | i | 0% | -10% | -18% | i
O=C1c2ccccc2-c2cccc(C(=O)N3CCCCCC3)c21 | -3% | i | 0% | ? | 12% | i
N#CCC(=O)N/N=C/c1cn(Cc2ccc(Cl)cc2Cl)c2ccccc12 | -39% | i | -1% | 12µM* | ? | i
COCCN(CC1CCCN(C2Cc3ccccc3C2)C1)C(=O)c1cccc(C)c1 (configuration not stated) | 1% | i | -2% | 1% | 0% | ?
COc1cccc(/C=N/Nc2nc3ccccc3[nH]2)c1O | -2% | ? | 5% | ? | ? | 5.8µM*
CCCOc1ccc(CNC(=O)Cn2ncn3c(cc4sc(CC)cc43)c2=O)cc1 | -18% | / | / | / | / | /
O=C(O)c1ccc(-c2nc(-c3ccccc3)c(-c3ccccc3)[nH]2)cc1 | -23% | ? | -3% | 16µM* | -7% | i
CC(=O)Nc1cc(-c2ccc(F)cc2)cn2c(-c3ccc(F)cc3)cnc12 | / | i | / | / | / | i
CCc1ccc(S(=O)(=O)NCCc2csc3nc(-c4ccccc4)nn23)s1 | 13% | / | / | / | / | /
Cc1nc(N2CCN(Cc3ccc(Cl)cc3)CC2)c2oc3ccccc3c2n1 | -16% | ? | -1% | ? | 6% | i
COCCn1c(SCC(=O)N2CCCCC2)nc2ccccc2c1=O | -10% | 4.1µM* | -8% | -6% | -1% | i
CC(=O)c1cc(-c2ccccc2)n(CCC(=O)Nc2ccc(C(C)C)cc2)c1C | 7% | ? | / | / | / | ?
CCN(CC)c1ccc(/C=N\NC(=O)c2cccc3cc[nH]c23)cc1 | 11% | 13µM* | 3% | 15µM* | 23µM* | 23µM*
Clc1ccc(COn2nnc3ccccc32)c(Cl)c1 | -3%[11.4 µM] | i | -5% | 23µM* | 5% | i
N#Cc1nc(Nc2cc(F)cc(F)c2)c2ncn(CCO)c2n1 | / | ? | / | / | / | 15µM*
COc1ccccc1NC(=O)Cn1c(=O)n(CCc2ccccc2)c(=O)c2c3c(sc21)CN(C(C)=O)CC3 | -2% | i | / | / | / | i
SMILES | RGS4 inhibitor | KB-V1 cytotox | PTAP TSG101 blk | MCF10A rerep | SW480 rerep | KB-3-1 tox
CC[C@@H]1CC=C[C@H]2[C@H]1C(=O)N(Cc1ccccc1)[C@H]2c1ccoc1 | -27% | ? | -3% | 8.2µM* | 2%[9.22 µM] | 15µM*
COc1ccc2c(c1OC)C(=O)N1c3ccccc3C(=O)N(Cc3ccco3)C21 (configuration not stated) | ? | ? | / | / | / | i
O=C(NCc1ccccc1Cl)C(=O)NCC(c1cccs1)S(=O)(=O)c1ccccc1 (configuration not stated) | -15% | i | / | / | / | i
CC1CCN(C(=O)c2cc3nc(-c4ccccc4)cc(-c4ccccc4)n3n2)CC1 | -10% | i | -4% | 16µM* | 15% | i
Cc1cc(/C=N/NC(=O)c2ccncc2)c(C)n1-c1ccccc1 | -4% | i | -3% | 2% | -1% | i
O=C(Nc1cccc(-c2cccc(F)c2)c1)C1CCN(Cc2ccc(CO)o2)CC1 | -8% | i | 1% | 11% | 16µM* | ?
NNC(=O)COc1ccc(-c2n[nH]c(C(F)(F)F)c2-c2ccc(Br)cc2)c(O)c1 | -8% | i | -10% | 18µM* | -79% | i
O=C(OCc1cc(=O)n2nc(C3CC3)sc2n1)c1ccc(NC(=O)c2ccccc2Cl)cc1 | -2% | i | / | / | / | ?
CN1CCN(c2ccc([N+](=O)[O-])c(-n3nc(-c4ccccc4)c4ccccc4c3=O)c2)CC1 | -7% | 13µM* | -10% | -1% | 9% | ?
Cc1cccc(N=C2Sc3nc4c(C)c(C)ccc4cc3CN2CCN2CCOCC2)c1 | -24% | i | -6% | 12µM* | 1% | i
COc1ccc(-n2nc3ccc(NS(C)(=O)=O)cc3n2)cc1Cl | -6%[11.4 µM] | i | 1% | ? | -6% | i
Cc1ccc2c(=O)cc(C(=O)Nc3c(C(=O)c4ccccc4)oc4ccccc34)oc2c1C | 17% | i | / | / | / | i
CCN1CCc2c(sc(NC(=S)NC(=O)c3cccc(F)c3)c2C(N)=O)C1 | ? | i | / | / | / | i
CCNc1nc(C#N)nc(NCC)n1 | 15% | i | / | / | / | i
O=C(CN1CCN(c2ccc(O)cc2)CC1)Nc1cc(S(=O)(=O)N2CCCCC2)ccc1Cl | -29% | 8.2µM* | -2% | 6% | -1% | i
CCCCC(=O)Oc1ccc2oc(-c3ccc(OC)cc3)cc(=O)c2c1 | -25% | 6.5µM* | / | / | / | i
COc1ccc(N(Cc2cccs2)C(=O)Nc2ccccc2)cc1 | 9% | i | / | / | / | i
CC12CCC(=O)C=C1CCC1C3CC(O)C(O)(C(=O)CO)C3(C)CC(O)C12F (configuration not stated) | 1% | i | -4% | 0% | -5% | i
CCCOc1ccc(C2C(=O)N(C3CCCCCC3)CC(=O)N2C(C)C)cc1OC (configuration not stated) | 21% | / | / | / | / | /
CCOc1ccccc1Nc1nc2ccccc2nc1NS(=O)(=O)c1ccc(Cl)cc1 | 21% | i | / | / | / | i
O=C(Nc1sc2c(c1C(=O)O)CCCC2)c1ccc(F)cc1 | 1% | i | -1% | -12% | 7% | ?
CC(C)CNC(=O)c1ccccc1NC(=O)c1ccc(CSc2ccccc2)cc1 | -12% | 13µM* | -1% | ? | 18% | i
O=S(=O)(c1ccccc1)c1cnn(-c2ccccc2)c1-c1ccc(Cl)cc1 | 6% | 15µM* | 4% | 7% | 11% | ?
